Assay [1] has as its target Albumin (Bos taurus) (UniProt P02769). The assay can be described thus: compounds binding labelled BSA control protein – biochemical, small-molecule microarray, Alexa647 label, 635/667 nm fluorescence, artefact control for SMM control protein annotation, profiling panel (AID 1118).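 Note: score merges 667 nm emission intensity and signal-to-noise per printed compound spot.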 The conditions noted are these: BSA-A647 binding, fluorescence 635 nm, higher = more signal.

Assay [2] is described as follows: probe aXIP binding to arrayed compounds – biochemical, NeuroSMM set, 635/667 nm fluorescence, primary screen (AID 1119).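 Note: probe is the protein aXip251-270 applied at 1 µg/mL to compound-printed slides; binding of probe to printed compounds measured as 667 nm fluorescence plus signal to noise.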 The settings on record: small-molecule microarray, higher = more signal, called active from +8 up or from −8 down.
The nature of assay [3]: probe aNOTCH3 binding on compound microarray – biochemical, small-molecule microarray, 635/667 nm fluorescence, primary screen (AID 1120).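 Note: probe is a biotin-tagged antibody raised against NOTCH3 rather than NOTCH3 protein; score merges spot fluorescence near 667 nm with spot signal to noise.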 The conditions noted are these: higher = more signal.
A short description of assay [4]: probe aNOTCH2 binding on compound microarray – biochemical, small-molecule microarray, 635/667 nm fluorescence, primary screen (AID 1121).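 Note: score merges feature fluorescence read at 667 nm with its signal to noise.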 The settings on record: higher = more signal.
The target in assay [5] is Carbonic anhydrase 2 (Homo sapiens) (UniProt P00918). Briefly: compounds binding carbonic anhydrase 2 – biochemical, small-molecule microarray, Alexa647-labelled CAII, profiling panel (AID 1122). The settings on record: CAII-A647 binding fluorescence, higher = more signal.
A short description of assay [6]: COS7 lysate on small-molecule microarray, probe aHis, 635 nm (AID 1123).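 Note: z-score combines 667nm fluorescence intensity with signal-to-noise per printed compound spot.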 The conditions noted are these: COS7 cell lysate, fluorescence, higher = more signal.
Assay [7] is described as follows: probe aLAP1 signal on lysate-treated microarray – cell lysate, small-molecule microarray, COS7 lysate, primary screen (AID 1124).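 Note: lysate comes from COS7 cells expressing LAP1 and is applied at 0.3 µg/mL; score merges spot fluorescence near 667 nm with signal-to-noise over triplicate slides.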 The settings on record: probe aLAP1, fluorescence, higher = more signal.
For assay [8], the system named is Sam68 (KHDRBS1). The assay can be described thus: compounds binding KHDRBS1 protein – biochemical, small-molecule microarray, 635 nm fluorescence, primary screen (AID 1125).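 Note: score merges 667 nm channel intensity with signal to noise over triplicate slides.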 The settings on record: higher = more signal.
In assay [9] the test system is Chordin-like protein 2 (CHRDL2). The assay can be described thus: compounds binding chordin-like 2 – biochemical, small-molecule microarray, 635 nm fluorescence, primary screen (AID 1126).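 Note: printed compound slides probed with Chrdl2 protein at 4 µg/mL for 1 h at 4 C; score merges 667 nm emission intensity with signal to noise over three replicate slides.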 The conditions noted are these: fluorescence 635 nm, higher = more signal.
Assay [10] addresses Concanavalin-A (Canavalia ensiformis) (UniProt P02866). The assay can be described thus: compounds binding concanavalin A lectin – biochemical, small-molecule microarray, Alexa647 label, 635 nm, artefact control for SMM control protein annotation, primary screen (AID 1127).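 Note: z combines 667 nm emission intensity with signal-to-noise across three replicate slides.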 The settings on record: ConA-A647 binding fluorescence, higher = more signal.
Assay [11] can be described thus: compounds binding Alexa647 anti-His antibody – biochemical, small-molecule microarray, 635 nm fluorescence, artefact control for SMM control protein annotation, primary screen (AID 1128).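 Note: score merges feature fluorescence with signal-to-noise for each printed compound spot.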 The settings on record: higher = more signal.
Assay [12] concerns Human papillomavirus type 1a E7 protein (residues 1-88). The assay can be described thus: HPV1a E7 small-molecule binders, primary screen, biochemical, small-molecule microarray, residues 1-88, 635 nm (AID 1129). The conditions noted are these: small-molecule microarray binding, fluorescence 635 nm; higher = more signal.
Assay [13] deals with Focal adhesion kinase 1 (Homo sapiens) (UniProt Q05397). Briefly: PTK2 protein binding on printed compound slides – biochemical, small-molecule microarray, 635/667 nm fluorescence, BSA, DTT, primary screen (AID 1130).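 Note: composite of spot emission at 667 nm and signal to noise over triplicate slides.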 The settings on record: 635 nm fluorescence, higher = more signal.
Assay [14] concerns Fibrinogen (Alexa647-labelled). The assay can be described thus: Alexa647-fibrinogen binding to printed small molecules – biochemical, small-molecule microarray, 635/667 nm fluorescence, artefact control for SMM control-protein annotation, profiling panel (AID 1131).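 Note: z-score merges 667 nm fluorescence with per-spot signal-to-noise over triplicate slides.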 The settings on record: fibrinogen-A647 binding fluorescence, higher = more signal.
The target in assay [15] is Follistatin (Homo sapiens) (UniProt P19883). The assay can be described thus: FST protein binding to printed compounds – biochemical, small-molecule microarray, 635/667 nm fluorescence, primary screen (AID 1132). The settings on record: 635 nm fluorescence, higher = more signal.
In assay [16] the target is Fibroblast growth factor 2 (Homo sapiens) (UniProt P09038). The assay can be described thus: basic fibroblast growth factor binding to printed compounds – biochemical, small-molecule microarray, 635/667 nm fluorescence, primary screen (AID 1133). The conditions noted are these: FGF2, fluorescence 635/667, higher = more signal.
Assay [17] in a line: JC-1 mitochondrial potential readout, lung cancer cells – cell-based, A549, JC-1 fluorescence, basal, 24 h, 100 nL, profiling panel (AID 1138).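 Note: A549 lung adenocarcinoma cells under basal conditions with no added stimulus; test concentration not given here.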 The settings on record: higher = more signal.
Assay [18] deals with Lefty1. The assay can be described thus: Lefty1 protein binding to printed compounds – biochemical, small-molecule microarray, 635/667 nm fluorescence, primary screen (AID 1139). The conditions noted are these: fluorescence 635/667, higher = more signal.
Assay [19] deals with wheat germ agglutinin (Triticum aestivum), Alexa647-labelled. The assay can be described thus: Alexa647-WGA lectin binding to printed small molecules – biochemical, small-molecule microarray, 635/667 nm fluorescence, artefact control for SMM control-protein annotation, profiling panel (AID 1140).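 Note: score merges 667 nm feature emission with signal to noise over triplicate slides.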 The settings on record: WGA-A647 binding, 635 nm fluorescence, higher = more signal.

Assay [20] has as its target Luciferin 4-monooxygenase (Photinus pyralis) (UniProt P08659). Briefly: inhibition of purified Photinus pyralis luciferase – biochemical, luminescence, purified enzyme, 2006 set, primary screen (AID 1141).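 Note: cell-free assay with purified firefly luciferase at 100 ng per well in PBS; test concentration not given here.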 The conditions noted are these: purified firefly luciferase, SteadyGlo luminescence, 30 min; higher = more signal, called active from +8 up or from −8 down.

The structures appear in SMILES notation. Calls of active or inactive are those of the source.

Albumin (Bos taurus), sequence (P02769 whole entry, looked up): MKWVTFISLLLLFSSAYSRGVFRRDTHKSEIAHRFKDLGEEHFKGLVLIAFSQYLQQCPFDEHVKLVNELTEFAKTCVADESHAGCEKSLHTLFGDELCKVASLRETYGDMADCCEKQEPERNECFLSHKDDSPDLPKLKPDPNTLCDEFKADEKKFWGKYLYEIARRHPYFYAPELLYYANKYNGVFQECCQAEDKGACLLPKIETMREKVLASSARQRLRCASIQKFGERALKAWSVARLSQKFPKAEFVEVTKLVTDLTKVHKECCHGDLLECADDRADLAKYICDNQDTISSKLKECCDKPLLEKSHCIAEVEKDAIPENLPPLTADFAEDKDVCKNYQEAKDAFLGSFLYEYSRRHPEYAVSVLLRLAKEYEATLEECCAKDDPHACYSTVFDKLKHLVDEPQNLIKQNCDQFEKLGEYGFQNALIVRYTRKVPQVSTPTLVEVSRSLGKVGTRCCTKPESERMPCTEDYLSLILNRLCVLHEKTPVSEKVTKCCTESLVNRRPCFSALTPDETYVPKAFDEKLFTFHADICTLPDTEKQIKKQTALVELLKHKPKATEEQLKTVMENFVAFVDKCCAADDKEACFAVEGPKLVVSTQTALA
Focal adhesion kinase 1 (Homo sapiens), sequence (Q05397 whole entry, looked up): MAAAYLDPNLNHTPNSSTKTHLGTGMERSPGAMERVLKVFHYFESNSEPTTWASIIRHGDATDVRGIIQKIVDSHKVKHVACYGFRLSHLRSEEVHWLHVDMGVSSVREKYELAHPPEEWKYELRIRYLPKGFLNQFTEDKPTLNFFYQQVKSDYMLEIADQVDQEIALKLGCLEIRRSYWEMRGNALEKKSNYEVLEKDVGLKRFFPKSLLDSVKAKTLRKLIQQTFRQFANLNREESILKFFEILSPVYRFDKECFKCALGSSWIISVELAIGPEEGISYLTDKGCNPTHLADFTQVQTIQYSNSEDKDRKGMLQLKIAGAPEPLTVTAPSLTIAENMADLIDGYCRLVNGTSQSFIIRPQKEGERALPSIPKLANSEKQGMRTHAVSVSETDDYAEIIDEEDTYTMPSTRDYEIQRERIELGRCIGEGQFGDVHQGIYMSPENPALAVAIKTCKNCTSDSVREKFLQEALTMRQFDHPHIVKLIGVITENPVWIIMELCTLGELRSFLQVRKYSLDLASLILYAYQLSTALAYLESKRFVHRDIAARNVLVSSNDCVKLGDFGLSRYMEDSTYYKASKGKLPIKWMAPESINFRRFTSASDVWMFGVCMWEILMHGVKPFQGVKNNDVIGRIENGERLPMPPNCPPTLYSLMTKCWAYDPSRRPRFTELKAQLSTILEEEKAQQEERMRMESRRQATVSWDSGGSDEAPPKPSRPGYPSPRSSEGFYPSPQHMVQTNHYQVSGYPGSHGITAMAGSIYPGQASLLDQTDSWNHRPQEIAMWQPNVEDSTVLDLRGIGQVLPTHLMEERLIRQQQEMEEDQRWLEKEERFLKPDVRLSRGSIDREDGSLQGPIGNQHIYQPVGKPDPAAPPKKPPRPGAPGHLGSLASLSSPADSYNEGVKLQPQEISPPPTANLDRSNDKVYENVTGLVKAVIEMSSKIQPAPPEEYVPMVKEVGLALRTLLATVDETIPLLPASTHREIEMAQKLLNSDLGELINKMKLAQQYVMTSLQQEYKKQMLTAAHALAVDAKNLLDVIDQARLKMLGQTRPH
Follistatin (Homo sapiens), sequence (P19883 whole entry, looked up): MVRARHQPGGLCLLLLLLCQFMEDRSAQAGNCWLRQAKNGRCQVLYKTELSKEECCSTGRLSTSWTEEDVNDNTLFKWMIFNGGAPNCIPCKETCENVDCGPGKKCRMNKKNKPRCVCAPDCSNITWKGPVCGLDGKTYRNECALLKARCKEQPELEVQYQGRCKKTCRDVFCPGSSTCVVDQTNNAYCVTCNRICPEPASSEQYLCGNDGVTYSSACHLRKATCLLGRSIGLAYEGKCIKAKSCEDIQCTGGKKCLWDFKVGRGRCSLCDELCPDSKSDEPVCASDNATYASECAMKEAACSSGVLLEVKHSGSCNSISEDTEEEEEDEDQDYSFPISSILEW
Concanavalin-A (Canavalia ensiformis), sequence (P02866 whole entry, looked up): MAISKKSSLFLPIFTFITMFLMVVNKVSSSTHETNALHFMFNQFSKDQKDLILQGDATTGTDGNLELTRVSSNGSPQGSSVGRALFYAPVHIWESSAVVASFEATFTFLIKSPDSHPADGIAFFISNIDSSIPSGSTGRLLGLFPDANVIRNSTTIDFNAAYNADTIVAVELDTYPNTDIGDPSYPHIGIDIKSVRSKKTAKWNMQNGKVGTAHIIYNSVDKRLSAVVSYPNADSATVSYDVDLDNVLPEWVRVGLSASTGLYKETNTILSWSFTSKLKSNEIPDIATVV
Fibroblast growth factor 2 (Homo sapiens), sequence (P09038 whole entry, looked up): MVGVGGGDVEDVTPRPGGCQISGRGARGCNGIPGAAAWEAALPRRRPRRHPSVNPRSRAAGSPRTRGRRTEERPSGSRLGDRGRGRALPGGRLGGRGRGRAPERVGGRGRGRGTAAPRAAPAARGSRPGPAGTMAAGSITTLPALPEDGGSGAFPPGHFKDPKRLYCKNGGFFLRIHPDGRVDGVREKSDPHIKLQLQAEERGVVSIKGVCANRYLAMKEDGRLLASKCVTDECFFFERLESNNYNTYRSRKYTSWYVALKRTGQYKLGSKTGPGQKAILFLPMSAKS
Luciferin 4-monooxygenase (Photinus pyralis), sequence (P08659 whole entry, looked up): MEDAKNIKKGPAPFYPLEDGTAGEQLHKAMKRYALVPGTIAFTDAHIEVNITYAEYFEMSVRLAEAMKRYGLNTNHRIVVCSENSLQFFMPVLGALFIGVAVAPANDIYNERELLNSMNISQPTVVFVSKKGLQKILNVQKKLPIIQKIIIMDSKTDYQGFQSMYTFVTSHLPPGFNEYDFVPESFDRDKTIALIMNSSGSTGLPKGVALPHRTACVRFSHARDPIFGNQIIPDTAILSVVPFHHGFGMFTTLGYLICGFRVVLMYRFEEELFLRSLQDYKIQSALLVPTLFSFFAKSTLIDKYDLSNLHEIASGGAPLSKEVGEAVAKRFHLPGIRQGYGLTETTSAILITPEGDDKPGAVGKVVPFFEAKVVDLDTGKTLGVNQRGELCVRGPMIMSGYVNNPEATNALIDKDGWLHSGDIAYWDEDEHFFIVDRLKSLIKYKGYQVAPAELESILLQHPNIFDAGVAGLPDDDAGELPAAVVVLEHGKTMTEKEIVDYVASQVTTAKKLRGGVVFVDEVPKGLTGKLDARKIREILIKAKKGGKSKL

For the molecule `Cc1ccc(S[C@]2(C(=O)NCC(F)(F)F)CC(=O)N(Cc3ccccc3)[C@@H]2c2ccc(CO)cc2I)cc1`, the composite z-score was 0.132 in assay [1]; -0.212 in assay [3]; -0.183 in assay [4]; 0.679 in assay [5]; 1.21 in assay [6]; 1.57 in assay [7]. Also, the composite z-score is 0.0687 in [8]; -0.151 in assay [9]; -0.203 in assay [10]; 0.905 in assay [11]; 0.676 in [12]; -0.315 in assay [13]. Besides, the composite z-score in [14] was 0.0957; in [15] it was -0.0488; in assay [16], -0.177; in [18] it was -0.779; in assay [19] it was 0.626. Besides, the composite Z-score in assay [2] is 0.184 (inactive). For the same molecule, the z-score in [17] is 0.16; in [20] it was 0.424 (inactive).
Take `O=C1O[C@@H](c2ccccc2)[C@@H](c2ccccc2)N2[C@@H](c3ccc(O)cc3)[C@]3(C(=O)Nc4ccc(C#CC5(O)CCCCCC5)cc43)[C@@H](C(=O)NC[C@H](O)c3ccccc3)[C@H]12`: the composite z-score was 0.0697 in assay [1]; -0.262 in assay [3]; -0.0984 in [4]; 0.547 in [5]; 1.05 in assay [6]; 0.632 in [7]. Moreover, the composite z-score in assay [8] was 0.686; in assay [9], -0.703; in assay [10], 0.221; in [11] it was 0.326; in assay [12], 0.899; in assay [13], 0.551. The composite z-score was 0.151 in assay [14]; -0.538 in [15]; -0.322 in [16]; -0.218 in [18]; 0.297 in [19]. In addition, in assay [2], the composite Z-score was 0.2 (inactive). For the same molecule, the z-score in assay [17] was -1.31; in assay [20], 0.27 (inactive).
For the molecule `COc1ccccc1CN1C(=O)c2ccccc2[C@](Cc2ccccc2I)(C(=O)NCC(F)(F)F)[C@@H]1c1ccc(CO)cc1`, the composite z-score was 0.832 in assay [1]; 0.073 in assay [3]; -0.057 in assay [4]; 0.824 in assay [5]; 1.95 in assay [6]; 0.311 in assay [7]. In addition, the composite z-score in assay [8] was 1.29; in assay [9], -1.12; in assay [10], 1.15; in assay [11], 2.25; in [12] it was 1.24; in assay [13], 0.473. Further, the composite z-score in assay [14] worked out at 0.74; in assay [15], 1.26; in assay [16], 0.342; in [18], 0.168; in assay [19] it was 0.887. Moreover, in [2], the composite Z-score was -0.46 (inactive). Besides, the z-score was -0.878 in [17] and 0.347 (inactive) in assay [20].
`O=C1NC(=O)C2C1C=CC(C(O)c1cccc3ccccc13)N2Nc1ccc(Cl)cc1Cl` (stereo not given): the composite z-score in assay [1] was 0.205; in assay [3] it was 0.0496; in assay [4], 0.0915; in assay [5], 0.358; in [6], 2.12; in assay [7], 0.818. The composite z-score in [8] was 0.762; in assay [9], -0.155; in assay [10] it was 1.07; in assay [11], 1.92; in assay [12], 1.16; in assay [13], 0.442. Also, the composite z-score in assay [14] is 0.838; in [15], 0.425; in [16] it was -0.517; in assay [18], -0.734; in assay [19], 0.758. For the same molecule, the composite Z-score in assay [2] is -0.288 (inactive). In addition, the values for the z-score in assay [17] and in [20] were -1.28 and 0.0698 (inactive), respectively.
For `C=CCN1Cc2ccccc2[C@H]2OC(c3ccc(OCCCO)cc3)=N[C@@]2(CC=C)C1=O`, the composite z-score is -0.405 in assay [1]; 0.133 in [3]; 0.007 in assay [4]; 0.418 in [5]; 2.78 in assay [6]; 0.373 in assay [7]. Further, the composite z-score in assay [8] came out at 1.31; in [9], 1.39; in assay [10] it was 0.85; in assay [11], 2.47; in [12], 1.23; in assay [13], 1.12. In addition, the composite z-score in [14] was determined as 0.59; in [15], 1.54; in assay [16], 1.87; in [18] it was 0.834; in [19], 0.619. Also, in [2], the composite Z-score was 0.911 (inactive). Further, the z-score in assay [17] was 1.33; in assay [20] it was -0.107 (inactive).
As to `OCC1CC(c2ccccc2)=NO1` (stereo not given), the composite z-score in assay [1] is -0.558; in [3], -0.185; in [4] it was -0.124; in [5], -0.179; in [6], -0.53; in assay [7] it was -0.437. The composite z-score was -0.424 in assay [8]; 0.843 in assay [9]; -0.36 in [10]; 0.702 in assay [11]; -0.0937 in assay [12]; -0.219 in assay [13]. Besides, the composite z-score is -0.327 in assay [14]; 0.5 in assay [15]; 0.774 in assay [16]; -0.0193 in assay [18]; -0.239 in assay [19]. Besides, in assay [2], the composite Z-score is -0.228 (inactive). Moreover, the z-score in assay [17] is 0.875; in assay [20] it was -1.4 (inactive).
As to `CCOC(=O)C[C@H]1[C@H](OC(=O)Cc2ccc3c(c2)OCO3)[C@@H](NC(=O)Cc2ccc(OC)cc2)c2cc(OCCCO)ccc2N1C(=O)c1ccc2ccccc2n1`, the composite z-score in assay [1] was 0.857; in [3], -0.0768; in [4] it was -0.11; in [5], 0.154; in [6] it was 1.15; in assay [7], 0.199. For the same molecule, the composite z-score is 0.489 in assay [8]; 0.276 in assay [9]; -0.533 in assay [10]; 0.0036 in assay [11]; 0.383 in assay [12]; -0.345 in assay [13]. In addition, the composite z-score in assay [14] was 0.172; in [15] it was 0.147; in assay [16], 0.211; in assay [18], 0.168; in assay [19] it was -0.119. For the same molecule, the composite Z-score in [2] is -0.802 (inactive). Moreover, the results for the z-score in [17] and in assay [20] were 2.69 and -1.7 (inactive), respectively.
As for `O=C1C[C@@](C(=O)NCCN2CCOCC2)(c2ccc([N+](=O)[O-])cc2)[C@@H](c2ccc(CO)cc2I)N1C1CCCCC1`, the composite z-score in [1] is 0.614; in [3] it was -0.095; in [4], -0.14; in assay [5], 0.659; in assay [6], 1.74; in assay [7] it was 1.07. Also, the composite z-score amounted to 0.761 in assay [8]; 0.473 in assay [9]; 0.416 in assay [10]; 1.27 in assay [11]; 1.24 in assay [12]; 0.211 in assay [13]. Moreover, the composite z-score in assay [14] is -0.415; in [15] it was 1.15; in assay [16], 0.94; in assay [18], 0.992; in assay [19], 0.308. For the same molecule, the composite Z-score in assay [2] was 0.142 (inactive). The z-score in assay [17] is 1.8; in assay [20], 1.35 (inactive).

Values taken from PubChem BioAssay.
